Measurements from PubChem BioAssay AID1117358 (Southern Research Institute, 2015).
In all, about 2,300 compounds went through this assay and about 160 (7%) were called active. Only a sample is shown. Results with a measured potency or affinity are listed apart. Unmarked numbers belong to inactive results. No rule for the calls is given here.

Experiment: Vero cell cytotoxicity, dose response, cytotoxicity control for Vif-APOBEC3G degradation inhibitor project, Vero cells (AID 1117358)
Conditions: CellTiter-Glo ATP luminescence, 72 h; series mostly up to 40 µM; viability: at the top concentration

SMILES | viability
CC(C(=O)N1CCOCC1)(c1ccccc1)c1ccccc1 | 99.1%
COc1ccc(C(C)(C)C)cc1NC(=O)C1C2C=CC(C2)C1C(=O)O (centres undefined) | 95.7%
CC1CCCC(NC(=O)Cn2cc3c(n2)CCCCC3)C1C (centres undefined) | 97.6%
CCOC(=O)N1CCN(CC(=O)c2ccc3c(c2)CCN3C(C)=O)CC1 | 103%
CCOc1ccc2[nH]c(=O)c(CN(Cc3nnnn3Cc3ccco3)C3CCCCC3)cc2c1 | 94.2%
CCOC(=O)c1ccc(NC(=O)CSCc2ccco2)cc1 | 105%
Cc1cc(C)n(CC(O)CN2c3ccccc3Sc3ccccc32)n1 (centres undefined) | 92.5%
COC(=O)COc1ccc(S(=O)(=O)NCc2ccco2)cc1Cl | 95.7%
CCOc1cc(Cl)c(S(=O)(=O)NCc2ccccn2)cc1Cl | 90.8%
O=C(Cn1ncc2c(=O)oc3ccccc3c21)N1CCCc2ccccc21 | 94.4%
CCC(C)NS(=O)(=O)c1ccc(S(=O)(=O)N(CC(=O)Nc2ccccc2)CC2CCCO2)cc1 (centres undefined) | 97.2%
Cc1cccc(C)c1NC(=O)COC(=O)c1cc(-c2cccnc2)nc2ccccc12 | 80.7%
CCOC(=O)CC1Sc2ccccc2NC1=O (centres undefined) | 86.3%
COc1cc(O)oc1C=Nc1ccccc1 | 93.3%
Cc1ccc(S(=O)(=O)N=Nc2c(O)[nH]c3ccccc23)cc1 | 99.4%
CCOC(=O)C1=C(CSc2nc(C)ccc2C#N)OC(N)=C(C#N)C1c1cccc(OC)c1OC (centres undefined) | 95.5%
Cc1nc(NC(=O)CN2CCOCC2)sc1-c1ccccc1 | 91.9%
O=C(O)CC(C(=O)O)N1C(=O)/C(=C/c2ccc(-c3nc4ccccc4s3)o2)SC1=S (centres undefined) | 97.1%
O=C1CC(c2ccco2)CC(O)=C1C=Nc1ccc(Br)cc1 (centres undefined) | 95.1%
COc1ccc(OCC(=O)O/N=C(\N)Cc2ccc(Cl)cc2)cc1 | 91.2%
CCC(=O)Nc1nc2ccc(NC(C)=O)cc2s1 | 90.9%
CCOC(=O)N1CCC(NC(=O)c2cc3c(C)nc4ccccc4c3o2)CC1 | 102%
CCOC(=O)C1CCN(C(=O)c2ccc(OC)cc2OC)CC1 | 106%
COc1ccc(NC(=O)Nc2cccs2)cc1OC | 108%
CCOC(=O)Nc1nnc(-c2ccccc2OC)s1 | 90.3%

SMILES | viability
C=CCOC(=O)CN1C(=O)c2ccccc2C1=O | 99.6%
COc1ccc(OC)c(NC(=O)CSc2nnc(CCCO)n2-c2ccccc2)c1 | 96.8%
CCn1c(SCC(=O)n2c(C)c(C)c3ccccc32)nnc1-c1ccco1 | 91.6%
CCOc1ccccc1CNC(=O)Cn1c(=O)oc2ccccc21 | 99.8%
COc1ccccc1N1CCN(C(=O)c2cc(-c3cccs3)on2)CC1 | 107%
Cc1ccccc1CS(=O)(=O)Cc1ccc(C(=O)N2CCOCC2)o1 | 91.3%
CCOc1cc(C)nc(NCCc2ccc(OC)c(OC)c2)n1 | 90.1%
COc1ccc(OC)c(NC(=O)NCc2ccc(F)cc2)c1 | 99.7%
O=C1c2ccccc2C(=O)N1CCc1csc(-c2ccc(F)cc2)n1 | 101%
COc1ccc(Oc2nc(C)cc(C)c2C#N)cc1 | 99.7%
Cc1cc(-c2cc(-c3ccc(Cl)cc3)nc(N)c2C#N)co1 | 103%
O=[N+]([O-])c1cc(/C=N\Nc2nccs2)ccc1O | 108%
CC(OC(=O)c1cccs1)C(=O)NCc1ccco1 (centres undefined) | 99%
CCc1nc(SCC(=O)Nc2ccc(C(=O)O)cc2)n[nH]1 | 96%
CCc1cccc(NC(=O)Cn2ncn3c(cc4ccccc43)c2=O)c1 | 96.6%
COCCNC(=O)COc1ccc(Br)cc1Cl | 88.5%
CSc1cccc(NC(=O)CN(c2cc(C)ccc2C)S(C)(=O)=O)c1 | 96.9%
Cn1c(CN2CCOCC2)nc2cc(NC(=O)c3ccc(F)cc3)ccc21 | 94.2%
N#Cc1nc(-c2ccco2)oc1N1CCN(c2ccccc2)CC1 | 96.4%
CCC(C)(C)n1nnnc1C(c1cc2cc(C)ccc2[nH]c1=O)N1CCCc2ccccc21 (centres undefined) | 105%
O=C(OCc1ccc(Cl)cc1)c1cnccn1 | 94%
O=C(CSc1nccn1Cc1ccccc1)Nc1nccs1 | 95.5%
Cc1ccc(NC(=O)CCC(=O)NNC(=O)COc2cccc3ccccc23)c(C)c1 | 95.2%
CS(=O)(=O)N(CC(=O)NCc1ccc2c(c1)OCO2)Cc1ccccc1 | 96.3%
O=C(O)Cc1ccc(C(=O)c2ccccc2)s1 | 96.4%

SMILES | viability
Oc1ccc(/C=N/NC2=NCCCCC2)c(O)c1 | 101%
CC(=O)C1CCN(Cc2ccccc2)CC1 | 97.3%
Cc1ccc(C)n1Cc1ccc(C(=O)O)cc1 | 88.8%
Cn1cccc1C(=O)NC(=O)COC(=O)CC12CC3CC(CC(Br)(C3)C1)C2 | 97%
O=C(COC(=O)c1cc(-c2ccco2)nc2ccccc12)NCc1ccc2c(c1)OCO2 | 101%
Cc1nc(C(=O)N(C)C)nn1-c1cc(Cl)cc(Cl)c1 | 97.7%
CCOC(=O)c1ccc(-n2ncc(C(=O)OCC)c2N)cc1 | 92.9%
Cc1ccc(S(=O)(=O)N2CCC(C(=O)Nc3nnc(-c4ccco4)s3)CC2)cc1 | 102%
CCN(CC)c1ccc(/C=N/n2c(C)cc(C)cc2=O)cc1 | 92.2%
CCOc1ccc(Br)cc1/C=N/O | 98.1%
CCOc1ccc(N(CC(=O)NC2CCCCC2)S(=O)(=O)c2c(C)noc2C)cc1 | 94.7%
Cc1onc(-c2ccccc2)c1C(=O)N1CCCc2ccccc21 | 93.6%
C=CCn1c(SCC(=O)c2cc(C)n(C(C)COC)c2C)nc2sc(C)c(C)c2c1=O (centres undefined) | 97.2%
CCOC(=O)c1ccc(NS(=O)(=O)c2ccc3c(c2)oc(=O)n3C)cc1 | 99.5%
Cc1nnc(-c2cnn(-c3ccccc3)c2N)n1Cc1cccc(C(F)(F)F)c1 | 88.8%
C/C(=C1\SC(N2CCOCC2)=NC1=O)c1ccccc1 | 101%
Cc1noc(C)c1C(=O)N1CCN(c2ncccn2)CC1 | 109%
COc1ccc(NS(=O)(=O)c2cccc(Cl)c2Cl)cc1S(=O)(=O)N1CCCCC1 | 86.5%
CCC(=O)N1CCN(c2ccccc2NC(=O)c2cccc(C)c2)CC1 | 107%
O=C(NCc1ccc(Cl)cc1)c1ccccc1Oc1ccccc1 | 102%
CCC(=O)NNc1ncnc2ccccc12 | 94.4%
COC(=O)c1cccc(NC(=O)c2cccc(OC)c2)c1 | 83%
COc1cc2c(cc1NC(=O)COC(=O)Cn1cnc3ccccc31)oc1ccccc12 | 88.4%
CCOC(=O)N1CCC(Nc2c(-c3ccc(C)cc3)c(=O)c2=O)CC1 | 98.5%
